Test results: PubChem BioAssay (Tox21)
Records with an inconclusive call do not appear. Active and inactive are the calls of the source. Unless noted, calls follow the shape of the dose curve; as a rule, active = well fitted curve in the direction sought with a large enough effect in the repeat runs; inconclusive = weak or mixed curves; inactive = no such curve, though single readings can be large; an effect the other way counts as inactive or inconclusive.

Assays:
[1] = qHTS assay to identify small molecule antagonists of the estrogen related receptor signaling pathway with the pleiotropic PPARgamma coactivator (PGC) from Tox21 10K library - cell viability counter screen (AID 1224840; active = well fitted cell-killing curve with a large enough effect in the repeat runs, not every such curve was filed as active; also: nearly all actives have a fitted effect of over 40% in size)
Summary of the method: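 PGC/ERR cells, 2,000/well; 6 h pre-incubation 37 C/5% CO2; cpd in DMSO via pin tool; 17.5 h 37 C; CellTiter-Fluor, 30 min; fluorescence.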

[2] = biological target: Thyrotropin receptor (Homo sapiens) (UniProt P16473); assay: qHTS assay to identify small molecule agonists of the thyroid stimulating hormone receptor (TSHR) signaling pathway (AID 1224843; calls by dose curve; also: nearly all actives have a fitted effect of over 45% in size)
Summary of the method: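 Cell line HEK293 with TSHR; density 800/well. Exposure 30 min RT. Readout HTRF cAMP (cAMP-d2/anti-cAMP-cryptate), 1 h RT before reading.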

[3] = qHTS assay to identify small molecule agonists of the hypoxia (HIF-1) signaling pathway - cell viability counter screen (AID 1224844; calls by dose curve; also: nearly all actives have a fitted effect of over 50% in size)
Summary of the method: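 ME-180 HRE-bla cells, 2,000/well, 0.5% dialyzed FBS; 5 hr settle, 17 hr compound at 37C/5% CO2; CCF4-AM reporter read first, then CellTiter-Glo luminescence after 30 min RT.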

[4] = qHTS assay to identify small molecule agonists of H2AX (AID 1224845; active = well fitted activation curve with a large enough effect in the signal ratio in the repeat runs, not every such curve was filed as active; the % refers to the signal ratio)
Summary of the method: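 Wild-type CHO-K1 cells plated overnight, then exposed 3 hr at 37C to compounds at 15 concentrations (0.76% DMSO). Lysed, then HTRF anti-pH2AX(S139)-cryptate/anti-H2AX-d2 detection after 24 hr at room temperature; emissions 665 and 620 nm.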

[5] = qHTS assay to identify small molecule agonists of H2AX - cell viability counter screen (AID 1224847; calls by dose curve; also: top concentration of the series differs between compounds; nearly all actives have a fitted effect of over 30% in size)
Summary of the method: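 Cells plated first: CHO-K1, 1000 per well in 10% FBS medium, incubated overnight at 37C. Then 15-point compound titration added (final DMSO 0.76%) for 3 hr. Finally CellTiter-Glo added and luminescence read.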

[6] = qHTS RealTime-Glo MT Cell Viability Assay in HepG2 cells - 24 hour (AID 1224867); also: nearly all actives have a fitted effect of over 50% in size
Summary of the method: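 Viability was tracked continuously by NanoLuc luminescence from prosubstrate reduced by living HepG2 cells, at successive time points over 40 h of compound exposure. Cells with reagent were preincubated 5 h at 37 °C before compound addition.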

[7] = qHTS RealTime-Glo MT Cell Viability Assay in HEK293 cells - 32 hour (AID 1224868); also: top concentration of the series differs between compounds; nearly all actives have a fitted effect of over 50% in size
Summary of the method: (§1)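 Viability tracked continuously by luminescence as live cells reduce a prosubstrate for NanoLuc; HEK293 cells preincubated 5 h, compound-treated at 37 C, and read at 0, 8, 16, 24, 32 and 40 h.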

[8] = A CellTox Green Cytotoxicity Assay to monitor cytotoxicity in HEK293 cells - 0 hour (AID 1224869); also: nearly all actives have a fitted effect of over 50% in size
Summary of the method: (§2)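 Nonlytic real-time cytotoxicity: HEK293 + CellTox Green reagent plated, 5 h preincubation, pintool compound addition (23 nL in DMSO), 37 C for 40 h, fluorescence measured at successive time points.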

[9] = qHTS RealTime-Glo MT Cell Viability Assay in HepG2 cells - 40 hour (AID 1224870); also: nearly all actives have a fitted effect of over 50% in size
Summary of the method: (§3)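 HepG2 cells mixed with RealTime-Glo MT reagents (NanoLuc plus cell-permeant prosubstrate) were seeded at 600 cells/well, incubated 5 h at 37 C/5% CO2, then pinned with compounds in DMSO; nonlytic luminescence tracked viability during 40 h treatment.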

[10] = A CellTox Green Cytotoxicity Assay to monitor cytotoxicity in HEK293 cells - 40 hour (AID 1224871); also: nearly all actives have a fitted effect of over 45% in size
Summary of the method: as §2

[11] = qHTS RealTime-Glo MT Cell Viability Assay in HEK293 cells - 16 hour (AID 1224872)
Summary of the method: as §1

[12] = qHTS RealTime-Glo MT Cell Viability Assay in HepG2 cells - 8 hour (AID 1224873); also: nearly all actives have a fitted effect of over 55% in size
Summary of the method: as §3

[13] = qHTS RealTime-Glo MT Cell Viability Assay in HEK293 cells - 40 hour (AID 1224874); conditions: RealTime-Glo luminescence; max response: hits give low values; also: nearly all actives have a fitted effect of over 50% in size
Summary of the method: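 Cells were seeded together with NanoLuc luciferase and a prosubstrate that viable cells reduce to a luciferase substrate. After a 5 h incubation at 37 C/5% CO2, compounds were added and luminescence was measured repeatedly during 40 h of treatment.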

[14] = A CellTox Green Cytotoxicity Assay to monitor cytotoxicity in HEK293 cells - 24 hour (AID 1224875); also: series mostly up to about 77 µM; nearly all actives have a fitted effect of over 45% in size
Summary of the method: as §2

[15] = qHTS assay to identify small molecule agonists of the hypoxia (HIF-1) signaling pathway (AID 1224846; active = well fitted activation curve with a large enough effect in the signal ratio in the repeat runs, not every such curve was filed as active; the % refers to the signal ratio)
Summary of the method: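 Cell line: CellSensor HRE-bla ME-180; 2,000 cells/well; 0.5% dialyzed FBS; 5 h preincubation; DMSO compound pin transfer; 17 h, 37C, 5% CO2; CCF4-AM added; bla FRET signal scored for activation.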

[16] = qHTS assay to identify small molecule agonists of the estrogen related receptor signaling pathway with the pleiotropic PPARgamma coactivator (PGC) from Tox21 10K library (AID 1224842); also: nearly all actives have a fitted effect of over 15% in size
Summary of the method: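 PGC/ERR reporter cells (NTP line) were seeded 2,000 per well, rested 6 h at 37 C/5% CO2, then pin-dosed with compounds in DMSO for 18 h at 37 C; luciferase read by One-Glo luminescence after 30 min at room temperature.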

[17] = qHTS assay to identify small molecule antagonists of the estrogen related receptor (ERR) signaling pathway from Tox21 library (AID 1224848); also: nearly all actives have a fitted effect of over 50% in size
Summary of the method: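 Screening used an ERR reporter line supplied by NTP, exposed for 18 h at 37 C to library compounds delivered in DMSO. Signal was luciferase luminescence developed with ONE-Glo at room temperature for 30 min.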

[18] = qHTS assay to identify small molecule agonists of the estrogen related receptor (ERR) signaling pathway from Tox21 library (AID 1224849; calls by dose curve; also: nearly all actives have a fitted effect of over 15% in size)
Summary of the method: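 ERR cells, 6 h pre-incubation 37 C/5% CO2; cpd in DMSO pinned; 18 h 37 C; ONE-Glo added, 30 min RT; luminescence read. Agonist mode, qHTS.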
% is scaled to controls: 0 for no effect and ±100 for the full control effect.

Sequence of Thyrotropin receptor (Homo sapiens) (P16473 whole entry, looked up): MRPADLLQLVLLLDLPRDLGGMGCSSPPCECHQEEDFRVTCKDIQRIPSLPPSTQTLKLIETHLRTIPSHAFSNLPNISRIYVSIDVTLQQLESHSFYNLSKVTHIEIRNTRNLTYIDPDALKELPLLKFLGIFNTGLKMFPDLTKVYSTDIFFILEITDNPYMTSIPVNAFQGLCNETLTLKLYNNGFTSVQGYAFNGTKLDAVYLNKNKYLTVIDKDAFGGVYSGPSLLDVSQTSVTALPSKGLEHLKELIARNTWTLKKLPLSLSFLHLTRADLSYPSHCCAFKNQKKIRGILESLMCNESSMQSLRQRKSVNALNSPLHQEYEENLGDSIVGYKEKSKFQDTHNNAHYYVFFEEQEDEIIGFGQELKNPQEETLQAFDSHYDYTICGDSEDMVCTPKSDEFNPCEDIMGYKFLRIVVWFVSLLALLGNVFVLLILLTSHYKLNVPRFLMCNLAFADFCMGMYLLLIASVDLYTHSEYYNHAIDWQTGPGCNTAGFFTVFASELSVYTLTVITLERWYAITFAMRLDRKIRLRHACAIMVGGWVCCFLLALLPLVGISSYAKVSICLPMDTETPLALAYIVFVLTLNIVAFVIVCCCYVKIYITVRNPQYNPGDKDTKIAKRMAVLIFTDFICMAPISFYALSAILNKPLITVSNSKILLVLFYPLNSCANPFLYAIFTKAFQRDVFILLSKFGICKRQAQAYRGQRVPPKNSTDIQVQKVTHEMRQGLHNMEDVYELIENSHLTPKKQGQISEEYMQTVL

CCOC(=O)CCc1ccccc1
inactive: outcome [1] | outcome [2] | outcome [3] | outcome [4] | Potency [5] | outcome [6] | Potency [7] | Potency [8] | outcome [9] | Potency [10] | Potency [11] | outcome [12] | max response [13] 3.62% | Potency [14]

O=S(=O)(O)CCO
inactive: outcome [1] | outcome [2] | outcome [3] | outcome [4] | outcome [15] | outcome [6] | Potency [7] | Potency [8] | outcome [9] | Potency [10] | Potency [11] | outcome [12] | max response [13] -10.5% | Potency [14]

Cc1cc(C)cc([N+](=O)[O-])c1
inactive: outcome [1] | outcome [2] | outcome [3] | outcome [4] | Potency [5] | outcome [6] | Potency [7] | Potency [8] | outcome [9] | Potency [10] | Potency [11] | outcome [12] | max response [13] -13.7% | Potency [14]

COCCOCCOCCOC
inactive: outcome [1] | outcome [3] | outcome [4] | outcome [15] | Potency [5] | outcome [6] | Potency [7] | Potency [8] | outcome [9] | Potency [10] | Potency [11] | outcome [12] | max response [13] 2.64% | Potency [14]

NC(Cc1c[nH]c2ccccc12)C(=O)O (configuration not stated)
inactive: outcome [1] | outcome [2] | outcome [3] | outcome [4] | Potency [5] | outcome [6] | Potency [7] | Potency [8] | outcome [9] | Potency [10] | Potency [11] | outcome [12] | max response [13] 13.4% | Potency [14]

NCCc1ccn[nH]1
inactive: outcome [1] | outcome [2] | outcome [3] | outcome [4] | Potency [5] | outcome [6] | Potency [7] | Potency [8] | outcome [9] | Potency [10] | Potency [11] | outcome [12] | max response [13] 6.3% | Potency [14]

Nc1cc(C(=O)O)ccc1Cl
inactive: outcome [1] | outcome [2] | outcome [3] | outcome [4] | outcome [6] | Potency [7] | Potency [8] | outcome [9] | Potency [10] | Potency [11] | outcome [12] | max response [13] 6.48% | Potency [14]

BrC/C=C/CBr
inactive: viability change, negative = cytotoxic [1] 5.69% [at 19 µM] | activation [2] -9.51% [at 19 µM] | activity change, negative = cytotoxicity [3] -5.88% [at 15.8 µM] | activation (H2AX phosphorylation) [4] -0.0482% [at 31.6 µM] | activation [15] -1.18% [at 15.8 µM] | activity change, negative = cytotoxicity [6] 3.48% [at 15.8 µM] | activity change, negative = cytotoxic [7] -0.679% [at 15.8 µM] | cytotoxicity [8] 0.203% [at 15.8 µM] | activity change, negative = cytotoxic [9] -1.8% [at 15.8 µM] | cytotoxicity increase [10] 1.51% [at 15.8 µM] | activity change, negative = cytotoxicity [11] 1.42% [at 15.8 µM] | viability change, negative = cytotoxic [12] 2.32% [at 15.8 µM] | max response [13] -1.67% | activity change [14] 2.67% [at 15.8 µM, hits give high values]

COCC(=O)Nc1c(I)c(C(=O)NCC(O)CO)c(I)c(C(=O)N(C)CC(O)CO)c1I (configuration not stated)
inactive: outcome [1] | outcome [2] | outcome [3] | outcome [4] | Potency [5] | outcome [6] | Potency [8] | outcome [9] | Potency [10] | outcome [12]

CCCO
inactive: outcome [1] | outcome [3] | outcome [4] | outcome [15] | Potency [5] | outcome [6] | Potency [7] | Potency [8] | outcome [9] | Potency [10] | Potency [11] | outcome [12] | max response [13] 1.64% | Potency [14]

O=C1CC[C@H](C(=O)N2CCCCC2)N1
inactive: outcome [1] | outcome [2] | outcome [3] | outcome [4] | outcome [6] | Potency [7] | Potency [8] | Potency [10] | Potency [11] | outcome [12] | max response [13] -2.81% | Potency [14]

Cc1ccc(C(=O)C(=O)O)cc1C
inactive: outcome [1] | outcome [3] | outcome [4] | outcome [15] | Potency [5] | outcome [6] | Potency [7] | Potency [8] | outcome [9] | Potency [10] | Potency [11] | outcome [12] | max response [13] -0.829% | Potency [14]

CCCCCCCC[Si](OCC)(OCC)OCC
inactive: outcome [1] | outcome [3] | outcome [4] | outcome [15] | Potency [5] | outcome [6] | Potency [7] | Potency [8] | outcome [9] | Potency [10] | Potency [11] | outcome [12] | max response [13] 0.929%

CCC1Nc2cc(Cl)c(S(N)(=O)=O)cc2S(=O)(=O)N1 (configuration not stated)
inactive: outcome [1] | outcome [2] | outcome [3] | outcome [4] | outcome [15] | outcome [6] | Potency [7] | Potency [8] | outcome [9] | Potency [10] | Potency [11] | outcome [12] | max response [13] -2.14% | Potency [14]

C=CCOCC(O)CCl (configuration not stated)
inactive: outcome [1] | outcome [3] | outcome [4] | outcome [15] | Potency [5] | outcome [6] | Potency [7] | Potency [8] | outcome [9] | Potency [10] | Potency [11] | outcome [12] | max response [13] 0.946% | Potency [14]

COC(/C=C(\C)CCC=C(C)C)OC
inactive: outcome [1] | outcome [2] | outcome [3] | outcome [4] | Potency [5] | outcome [6] | Potency [7] | outcome [9] | Potency [10] | Potency [11] | outcome [12] | max response [13] 4.55%

OC(CCN1CCCCC1)(c1ccccc1)c1ccccc1
inactive: outcome [3] | outcome [4] | Potency [5] | outcome [6] | Potency [7] | Potency [8] | Potency [10] | Potency [11] | outcome [12] | max response [13] -16.7% | Potency [14]

CCc1nccnc1C
inactive: outcome [16] | outcome [2] | outcome [3] | outcome [4] | outcome [15] | Potency [5] | Potency [17] | outcome [18] | outcome [6] | Potency [7] | Potency [8] | outcome [9] | Potency [10] | Potency [11] | outcome [12] | max response [13] 6.93% | Potency [14]
